# Screens as filed in PubChem.
# Autofluor counter – flagged as autofluorescent in microsphere protease counterscreen; compound autofluorescence counterscreen, microsphere flow cytometry; active compounds read high; fluorescence intensity (test concentration not listed); 3.1% of 360,000 active; AID 624483; in the data active means fluorescence intensity above about 16000; inconclusive means no clear call, values can overlap the other calls
# BoNT F protease – inhibitors of Botulinum neurotoxin F light chain protease. Multiplex microsphere protease cleavage assay, flow cytometry. inhibition, % at 10 µM. 0.22% of 360,000 active; in the data active means inhibition above about 35%, passing the limit was not always enough; inconclusive means no clear call, values can overlap the other calls; further: plate controls were buffer without enzyme for full effect and enzyme alone for no effect
# BoNT A protease – inhibitors of Botulinum neurotoxin A light chain protease; AID 588499; multiplex microsphere protease substrate cleavage, flow cytometry; inhibition, % at 10 µM; 0.17% of 360,000 active; further: plate controls were buffer without enzyme for full effect and enzyme alone for no effect
# Anthrax LF inh2 – anthrax lethal factor protease inhibition | AID 588501 | P15917 | multiplex microsphere protease cleavage assay, LF | inhibition, % at 10 µM | 0.12% of 360,000 active; further: plate controls were buffer without enzyme for full effect and enzyme alone for no effect
# MazF activator – increases E. coli MazEF RNase cleavage of RNA; P0AE70; FAM/BHQ RNA-DNA oligo cleavage fluorescence, 5 h; activation, % at 20 µM; 0.32% of 350,000 active; in the data active means activation above about 50%
# An asterisk follows results filed as active; ? = inconclusive; . = not tested or not shown; + = active, no number. This is a sample that favours compounds with a hit; in the whole collection about 3.6% have one here. Unless noted, no stated cut-off is given here; in the data, active means inhibition above about 30%; inconclusive means no clear call, values can overlap the other calls; inactive means below that.
SMILES,Autofluor counter,BoNT F protease,BoNT A protease,Anthrax LF inh2,MazF activator
COCCNC(=O)c1cc(-c2ccc(-c3ccccc3)cc2)nc2ccccc12,4106,-3,5,-2,-3
Cc1ccc(Nc2nc(N)nc(CN3CCN(c4ccccc4F)CC3)n2)cc1,3836,-4,-1,-5,-3
CCOc1cccc(-c2cc(NCCc3ccccn3)n3nccc3n2)c1,2244,-49,8,-28,.
COc1ccc(N2CCC(CNC(=S)Nc3cc(C)cc(C)c3)C2)cc1 (configuration not stated),5737,-40,0,-27,-7
O=C(c1cccc(C(F)(F)F)c1)N1CCCC1,16789*,-5,?,-3,-6
CCc1nc2c(OCC3COc4ccccc4O3)cccn2c1N(C)C(=O)c1cccc(OC)c1 (configuration not stated),3683,4,0,2,.
Cc1ccc(-c2nc(N/N=C/c3ccccc3[N+](=O)[O-])c3ccccc3n2)cc1,16971*,2,-2,0,33
C/C=C/C(=O)OCC(=O)Nc1c(Cl)cccc1Cl,16870*,-3,-2,-1,10
O=C(O)C1CCN(S(=O)(=O)c2cccc3nonc23)CC1,5465,3,-2,-2,11
COc1ccc(CNC(=O)CSc2n[nH]c(N)n2)cc1,4895,-5,-1,0,-5
COC(=O)c1cn(-c2nc3ccccc3s2)nn1,6538,-11,0,12,.
Cc1cc(=O)[nH]c(N2CCN(Cc3ccccc3)CC2)n1,10349,-8,-1,-1,-2
Cc1ccc(Cl)c(OCCN2CCc3ccccc3C2)c1,3297,11,3,8,-8
O=C(CSc1nnc(Cc2cccs2)n1Cc1ccco1)Nc1cccc(Cl)c1,22807*,0,-1,-5,10
O=C(Nc1nnc([C@H]2C[C@H](O)[C@@H](CO)O2)s1)c1ccccc1F,3677,4,0,6,.
COc1ccc(C)cc1NC(=O)CSc1nnc(CC(=O)Nc2cccc(C(F)(F)F)c2)n1C,7882,-5,0,-2,5
Cc1ccc(C(=O)Oc2coc(CSc3nnc(NC(=O)C4CC4)s3)cc2=O)cc1C,1984,-7,34*,0,4
Cc1cccn2c(=O)c(C=Nc3ccccc3)c(NCCO)nc12,8398,-2,0,2,4
COC(=O)CSc1nnc(-c2ccc(S(=O)(=O)NCc3cccs3)cc2)o1,21213*,4,2,0,4
Cc1cc(C)nc(SCC(=O)NC2=NN=C(c3ccc(Br)cc3)CS2)n1,24625*,-7,?,-3,-27
O=c1[nH]c(=S)n(CCC2=CCCCC2)c(O)c1C=NCc1cccnc1,24166*,-5,?,-8,.
COc1ccc(OC)c(CCNC(=O)CS(=O)(=O)Cc2nc(-c3ccc(C)cc3)oc2C)c1,23969*,-5,-3,-1,7
NC(=O)C1CCN(c2ncccc2[N+](=O)[O-])CC1,?,-11,-1,3,-1
Cc1ccc(SCC(=O)O/N=C(\N)c2ccc([N+](=O)[O-])cc2)cc1,22162*,3,3,-1,-8
CCCCN(C(=O)CCn1c(=O)oc2ccccc21)c1ccccc1,6175,-4,-1,0,8
SMILES,Autofluor counter,BoNT F protease,BoNT A protease,Anthrax LF inh2,MazF activator
CCOc1ccc(Nc2nc3c(c(=O)[nH]2)CCC3)cc1,16524*,4,0,0,-2
Cc1ccc(NC(=O)CSc2nnc(-c3ccncc3)o2)cc1,13604,8,6,-18,0
COc1ccccc1N(C(=O)c1snc(C(N)=O)c1N)C(C(=O)NC1CCCC1)c1ccc(N(C)C)cc1 (configuration not stated),2939,-12,0,3,3
Cc1ccccc1-n1c(SCC(=O)N2CCN(c3ccccc3)CC2)nnc1-c1ccncc1,21220*,-1,-1,1,4
CC1CN(S(=O)(=O)c2ccc(Cl)c(C(F)(F)F)c2)CC(C)O1 (configuration not stated),16300*,-3,?,2,-1
Cn1c(NC(=O)c2ccco2)c(-c2ccccc2)c(=O)c2ccccc21,8467,-4,0,-3,2
O=C(NCc1cccc(C(F)(F)F)c1)c1ccc2nc([C@@H]3O[C@H](CO)[C@@H](O)[C@H]3O)[nH]c2c1,3320,2,0,-4,.
O=[N+]([O-])c1cc(S(=O)(=O)NCCN2CCOCC2)ccc1Cl,5125,9,1,0,1
CCOC(=O)c1c(CN2CCCCC2C)oc2ccc(OC)cc12 (configuration not stated),22711*,-3,-2,-1,-5
COc1ccc(C(=O)NC(=S)N2CCN(c3ccccc3O)CC2)cc1,8598,2,2,3,2
CCOC(=O)N1CCN(C(=O)COc2ccc3c(c2)C(=O)CC(C)(C)O3)CC1,4941,-9,-1,-2,-21
COc1ccc(S(=O)(=O)N2CCN(C(=O)COc3ccccc3)CC2)cc1,3395,-1,-1,2,7
CC(C)Oc1ccc(C(=O)NC2(C(F)(F)F)N=C3SCCN3C2=O)cc1 (configuration not stated),20653*,-3,?,0,0
Cc1n[nH]c(=O)c2c(NC(=O)COC(=O)/C=C/c3cccc(C(F)(F)F)c3)oc(C)c12,6037,0,0,-2,9
C/C(=N\Nc1nc(N)cc(Cl)n1)c1cccc(N)c1,2354,4,0,-1,-1
COc1cc(-c2noc(CCCC(=O)NC3CCCCC3)n2)cc(OC)c1OC,17180*,-3,?,-2,-2
CC(C)n1c(=O)c2c(O)cc(=O)oc2c2ccccc21,21712*,4,?,-1,-4
CC1CCN(S(=O)(=O)c2ccc(NC(=O)CCN3C(=O)c4ccccc4C3=O)cc2)CC1,19423*,0,2,-5,2
O=S(=O)(c1ccc(F)cc1)N1CCC(N2CCCCCC2)CC1,16305*,-1,0,-4,3
CS(=O)(=O)Nc1ccc(OCc2ccccc2)cc1,24301*,-5,-3,0,-4
CC1(C(=O)O)CCC(C(=O)NC2CCCCC2)C1(C)C (configuration not stated),5706,13,1,1,8
CC(=O)Nc1ccc(NC(=O)CCCCCN2C(=O)c3ccccc3C2=O)cc1,18712*,4,4,-6,0
